# Several values for one entry are separate records, joined by “and”; a condition that tells them apart may be missing. Identical values can stand only once. Unmarked numbers belong to inactive results. Inconclusive results are not listed. Activity calls are given as the source filed them. Unless noted, the call rests on the fitted dose curve; in most records, active means well fitted curve in the direction sought with a large enough effect; inconclusive means small, poorly fitted or top-dose-only effect, or another doubt; inactive means no such curve, though single readings can be large; an effect the other way counts as inactive or inconclusive.
# Key:
# [1] = AP1 Signaling Pathway (AID 357; active means well fitted curve in either direction with a large enough effect, not every such curve was filed as active;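 further: ME-180 reporter cells stimulated with EGF at its EC50 level; on the % scale 0 is the no-effect control and ±100 the full control effect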); conditions: ME-180 AP-1-bla reporter, EGF-induced, beta-lactamase ratio, 5 h
# Method in brief: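 In this screen, ME-180 cells in Opti-MEM with 0.5% dialyzed FBS received EC50 EGF and compound titrations for 5 h. AP-1 reporter beta-lactamase was detected via CCF4 ratio, giving AC50 for positive and negative modulators.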
# [2] = NFAT Signaling Pathway (AID 444; active means well fitted curve in either direction with a large enough effect, not every such curve was filed as active;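 further: carbachol stimulus at about its EC50 of 1 µM final; on the % scale 0 is the no-effect control and ±100 the full control effect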); conditions: Jurkat NFAT-bla M1, carbachol, beta-lactamase ratio, 5 h
# Method in brief: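 Jurkat cells carrying an NFAT-driven β-lactamase reporter and co-transfected muscarinic M1 receptor were treated with compound plus carbachol (1 uM final, an EC50 level) for 5 h at 37 °C. CCF4 loading followed for 1 h at RT; 460/530 nm ratio gave %activity.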
# [3] = Stat Signaling Pathway (AID 446; active means well fitted curve in either direction with a large enough effect, not every such curve was filed as active;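 further: ME-180 cervical cancer cells given 40 pM IL-6 alongside compound; SIE-controlled beta-lactamase reporter measured as 460/530 nm FRET emission ratio; on the % scale 0 is the no-effect control and ±100 the full control effect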); conditions: ME-180 (cervical carcinoma) SIE beta-lactamase reporter, IL-6 stimulated, 5 h; at 17.2 µM (top of the series)
# Method in brief: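 Compound effects on IL-6-induced STAT reporter activity were measured in ME-180 cells. After overnight culture, cells were co-treated with 40 pM IL-6 for 5 hrs before beta-lactamase substrate loading at room temperature.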
# [4] = target: Cytochrome P450 2D6 (Homo sapiens) (UniProt P10635); assay: qHTS Assay for Inhibitors and Substrates of Cytochrome P450 2D6 (AID 891); conditions: recombinant CYP2D6, luciferin-ME EGE luminescence; series mostly up to 57.1 µM; further: potency means the concentration at half of the fitted maximal effect; nearly all actives have a fitted effect of over 60% in size
# Method in brief: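 Luminescent read-out of luciferin formed by 5 nM human CYP2D6 demethylating 30 uM Luciferin-ME EGE (Km level) over 60 min at room temperature after NADPH regeneration addition. Data normalized to full inhibition by 1.43 uM quinidine.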
# [5] = target: Ubiquitin carboxyl-terminal hydrolase 1 (Homo sapiens) (UniProt O94782); assay: Inhibitors of USP1/UAF1: Pilot qHTS (AID 504865); conditions: purified USP1/UAF1, Ub-rhodamine cleavage fluorescence; series mostly up to 114 µM;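 further: rhodamine fluorescence freed from ubiquitin-rhodamine substrate followed over time; top concentration of the series differs between compounds; on the % scale 0 is the no-effect control and ±100 the full control effect; nearly all actives have a fitted effect of over 35% in size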
# Method in brief: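 USP1/UAF1 complex at 1 nM preincubated 15 min at room temperature with compound, then Ub-Rho substrate added at 150 nM final. Fluorescence (480/540 nm) read kinetically in 50 mM HEPES pH 7.8, 0.5 mM EDTA, 1 mM TCEP, 0.1 mg/ml BSA, 0.01% Tween-20.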
# [6] = target: Guanine nucleotide-binding protein G(i) subunit alpha-1 (Homo sapiens) (UniProt P63096); assay: qHTS Assay for Inhibitors of RGS12 GoLoco Motif Activity (Green Fluorophore) (AID 879); conditions: Galphai1/FITC-RGS12 GoLoco peptide, fluorescence polarization; series mostly up to 57.1 µM;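 further: 0% = labeled peptide with Gαi1 and full inhibition = labeled peptide alone without protein; negative values mean loss of peptide binding seen as reduced polarization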
# Method in brief: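 A drop in FITC polarization marked displacement of the FITC-tagged RGS12 GoLoco peptide (10 nM) from Gαi1 (50 nM). Compounds were incubated 10 min at room temperature in Tris pH 7.5 buffer containing 150 mM NaCl, 0.1 mM GDP and 0.05% NP40; unlabeled peptide titration served as control.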
# [7] = target: Cytochrome P450 2C9 (Homo sapiens) (UniProt P11712); assay: qHTS Assay for Inhibitors and Substrates of Cytochrome P450 2C9 (AID 883); conditions: recombinant CYP2C9, luciferin-H luminescence, 60 min; series mostly up to 57.1 µM; further: on the % scale 0 is the no-effect control and ±100 the full control effect; nearly all actives have a fitted effect of over 60% in size
# Method in brief: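 Human CYP2C9 (10nM) hydroxylated Luciferin-H (100uM, at its KM) to luciferin in 25mM KPO4. Compound was preincubated 10 min at 37C, then NADPH regeneration started a 60 min reaction at 37C. Luminescence was read after detection reagent, normalized to 57uM sulphaphenazole.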
# [8] = target: Cytochrome P450 3A4 (Homo sapiens) (UniProt P08684); assay: qHTS Assay for Inhibitors and Substrates of Cytochrome P450 3A4 (AID 884); conditions: recombinant CYP3A4, Luciferin-PPXE luminescence; series mostly up to 57.1 µM; further: potency means the concentration at half of the fitted maximal effect; nearly all actives have a fitted effect of over 50% in size
# Method in brief: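 Luminescent readout of luciferin produced by CYP3A4 (20 nM) dealkylation of Luciferin-PPXE, 25 uM (its KM). NADPH-driven reaction ran 60 min at RT after 10 min compound preincubation; data scaled to 57 uM ketoconazole as 100% inhibition.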
# [9] = target: Cytochrome P450 3A4 (Homo sapiens) (UniProt P08684); assay: qHTS Assay for Activators of Cytochrome P450 3A4 (AID 885); conditions: recombinant CYP3A4, Luciferin-PPXE luminescence, 60 min; series mostly up to 57.1 µM; further: nearly all actives have a fitted effect of over 65% in size
# Method in brief: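 CYP3A4 activity: Luciferin-PPXE O-dealkylation, 25uM substrate, 200mM KPO4, RT throughout. Read-out is luciferase luminescence; higher values reflect activation.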
# [10] = target: Pyruvate kinase (Leishmania mexicana) (UniProt Q27686); assay: qHTS Validation Assay for Inhibitors of Leishmania Mexicana Pyruvate Kinase (AID 945);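 further: 0% = DMSO only neutral control wells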; conditions: purified L. mexicana pyruvate kinase, enzyme activity, E451W mutant enzyme; series mostly up to 57.5 µM
# Method in brief: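 An endpoint luciferase assay: 0.2 nM LmPYK E451W turns over 0.5 mM PEP with 0.1 mM ADP for 1 h at room temperature, pH 7.2, before PKLight addition. Values are normalized to DMSO-only wells.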
# [11] = target: Pyruvate kinase PKM (Homo sapiens) (UniProt P14618); assay: qHTS Assay for Activators of Human Muscle Pyruvate Kinase (AID 954; active means well fitted curve in the direction sought with a large enough effect, not every such curve was filed as active;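 further: 0% = uninhibited enzyme and -100% = no enzyme or full thiadiazolimine inhibition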); conditions: purified human muscle pyruvate kinase, luciferase-coupled luminescence, 1 h; series mostly up to 57.5 µM
# Method in brief: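 A coupled luminescent readout tracked ATP made from ADP by purified PKM2. Final conditions included 0.1 nM enzyme, PEP and ADP at 0.5 and 0.1 mM, pH 7.2 imidazole buffer with BSA, and a one-hour room-temperature reaction.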
# [12] = target: alpha-glucosidase (Oryza sativa, rice) (UniProt Q653V4); assay: Counterscreen for Glucocerebrosidase Inhibitors: qHTS Assay for Rice alpha-Glucosidase at pH 5.0 (AID 997); conditions: rice alpha-glucosidase enzyme activity; series mostly up to 76.9 µM;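 further: 0% = full activity with enzyme and -100% = basal without enzyme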
# Method in brief: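 Endpoint fluorogenic assay at pH 5.0: compounds (0.7 nM to 77 uM) titrated against 4 nM rice enzyme and 400 uM 4-MU-alpha-glucoside for 20 min at room temperature; NaOH/glycine stop, read ex 365/em 440 nm, Hill-fitted AC50.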
# [13] = Primary qHTS for inhibitors of nuclear receptor binding SET domain protein 2 (NSD2) in an RCH-ACV wild type WT cells (2C) (AID 1645877); conditions: RCH-ACV NSD2 WT (2C) viability, CellTiter-Glo, 72 h; series mostly up to 44.9 µM; further: potency means the concentration at half of the fitted maximal effect; nearly all actives have a fitted effect of over 70% in size
# [14] = target: Glutathione peroxidase 1 (Homo sapiens) (UniProt P07203); assay: Primary qHTS Assay for Inhibitors of Recombinant Selenoprotein Glutathione Peroxidase 1 (GPX1) (AID 1845191); conditions: recombinant GPX1, GR-coupled NADPH fluorescence, 15 min; series mostly up to 48.8 µM; further: nearly all actives have a fitted effect of over 65% in size; on activity, negative = inhibition: on the % scale 0 is the no-effect control and ±100 the full control effect
# Method in brief: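 GPX1 10 nM, GR 100 nM, GSH 1 mM, NADPH 0.5 mM, CHP 0.5 mM (final). 30-min cpd preincubation, RT. Ex340/Em450 read t=0, t=15 min.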
# [15] = Primary qHTS for inhibitors of nuclear receptor binding SET domain protein 2 (NSD2) in an isogenic RCH-ACV NSD2 p.E1099K mutant (9B) (AID 1645876); conditions: RCH-ACV (leukaemia line) NSD2 E1099K (9B) viability, CellTiter-Glo, 72 h; series mostly up to 44.9 µM; further: potency means the concentration at half of the fitted maximal effect; nearly all actives have a fitted effect of over 70% in size
# Sequence of Glutathione peroxidase 1 (Homo sapiens) (P07203 whole entry, looked up): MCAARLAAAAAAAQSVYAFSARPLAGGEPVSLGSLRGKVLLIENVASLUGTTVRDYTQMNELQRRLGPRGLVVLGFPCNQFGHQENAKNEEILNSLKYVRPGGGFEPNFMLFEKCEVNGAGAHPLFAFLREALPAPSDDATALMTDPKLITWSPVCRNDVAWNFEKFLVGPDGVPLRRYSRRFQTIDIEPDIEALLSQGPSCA
# Sequence of Ubiquitin carboxyl-terminal hydrolase 1 (Homo sapiens) (O94782 whole entry, looked up): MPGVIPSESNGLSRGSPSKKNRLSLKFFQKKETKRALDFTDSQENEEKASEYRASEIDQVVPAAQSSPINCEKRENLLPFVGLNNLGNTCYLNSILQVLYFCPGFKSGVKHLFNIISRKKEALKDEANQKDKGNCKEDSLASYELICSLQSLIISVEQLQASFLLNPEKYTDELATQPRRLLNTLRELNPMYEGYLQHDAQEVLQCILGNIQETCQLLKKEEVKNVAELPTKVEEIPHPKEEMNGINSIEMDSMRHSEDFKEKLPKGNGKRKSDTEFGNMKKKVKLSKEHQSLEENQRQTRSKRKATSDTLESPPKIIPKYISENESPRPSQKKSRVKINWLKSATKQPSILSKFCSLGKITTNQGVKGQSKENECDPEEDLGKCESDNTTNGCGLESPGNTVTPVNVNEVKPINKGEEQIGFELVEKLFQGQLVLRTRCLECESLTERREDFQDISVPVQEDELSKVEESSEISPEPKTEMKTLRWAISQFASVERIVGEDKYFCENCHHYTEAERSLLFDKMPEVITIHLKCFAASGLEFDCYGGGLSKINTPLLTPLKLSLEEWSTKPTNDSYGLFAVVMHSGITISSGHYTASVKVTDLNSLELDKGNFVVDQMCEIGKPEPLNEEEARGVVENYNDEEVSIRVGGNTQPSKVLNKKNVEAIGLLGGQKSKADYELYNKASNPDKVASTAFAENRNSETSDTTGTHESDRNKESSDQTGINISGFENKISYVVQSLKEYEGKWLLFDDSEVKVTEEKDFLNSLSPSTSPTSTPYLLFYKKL
# Sequence of Cytochrome P450 3A4 (Homo sapiens) (P08684 whole entry, looked up): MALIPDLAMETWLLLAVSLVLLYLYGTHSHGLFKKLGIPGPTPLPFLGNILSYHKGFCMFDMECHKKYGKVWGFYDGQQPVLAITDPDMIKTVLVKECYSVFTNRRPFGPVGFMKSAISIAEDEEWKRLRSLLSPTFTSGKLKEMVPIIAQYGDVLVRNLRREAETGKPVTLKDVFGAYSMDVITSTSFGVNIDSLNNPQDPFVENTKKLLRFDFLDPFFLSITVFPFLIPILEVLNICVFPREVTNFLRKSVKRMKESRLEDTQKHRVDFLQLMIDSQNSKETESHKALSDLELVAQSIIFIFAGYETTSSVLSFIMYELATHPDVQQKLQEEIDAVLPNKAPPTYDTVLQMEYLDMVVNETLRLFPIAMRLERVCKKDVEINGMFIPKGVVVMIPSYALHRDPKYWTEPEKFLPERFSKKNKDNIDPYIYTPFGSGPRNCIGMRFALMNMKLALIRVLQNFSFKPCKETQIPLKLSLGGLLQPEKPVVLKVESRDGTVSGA
# Sequence of Pyruvate kinase (Leishmania mexicana) (Q27686 2-499 E452W): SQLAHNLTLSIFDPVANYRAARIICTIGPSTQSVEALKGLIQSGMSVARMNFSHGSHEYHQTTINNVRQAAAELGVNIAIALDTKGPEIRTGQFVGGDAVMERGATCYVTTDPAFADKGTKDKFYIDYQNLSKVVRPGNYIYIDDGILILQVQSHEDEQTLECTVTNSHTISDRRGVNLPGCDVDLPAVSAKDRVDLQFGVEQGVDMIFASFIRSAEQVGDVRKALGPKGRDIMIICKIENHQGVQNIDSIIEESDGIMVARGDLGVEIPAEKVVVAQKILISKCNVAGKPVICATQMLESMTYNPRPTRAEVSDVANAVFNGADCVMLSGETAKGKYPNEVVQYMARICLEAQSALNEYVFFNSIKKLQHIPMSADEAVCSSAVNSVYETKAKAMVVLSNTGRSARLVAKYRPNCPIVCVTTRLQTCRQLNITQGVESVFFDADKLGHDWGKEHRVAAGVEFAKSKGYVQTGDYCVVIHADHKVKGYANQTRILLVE
# Sequence of Cytochrome P450 2C9 (Homo sapiens) (P11712 whole entry, looked up): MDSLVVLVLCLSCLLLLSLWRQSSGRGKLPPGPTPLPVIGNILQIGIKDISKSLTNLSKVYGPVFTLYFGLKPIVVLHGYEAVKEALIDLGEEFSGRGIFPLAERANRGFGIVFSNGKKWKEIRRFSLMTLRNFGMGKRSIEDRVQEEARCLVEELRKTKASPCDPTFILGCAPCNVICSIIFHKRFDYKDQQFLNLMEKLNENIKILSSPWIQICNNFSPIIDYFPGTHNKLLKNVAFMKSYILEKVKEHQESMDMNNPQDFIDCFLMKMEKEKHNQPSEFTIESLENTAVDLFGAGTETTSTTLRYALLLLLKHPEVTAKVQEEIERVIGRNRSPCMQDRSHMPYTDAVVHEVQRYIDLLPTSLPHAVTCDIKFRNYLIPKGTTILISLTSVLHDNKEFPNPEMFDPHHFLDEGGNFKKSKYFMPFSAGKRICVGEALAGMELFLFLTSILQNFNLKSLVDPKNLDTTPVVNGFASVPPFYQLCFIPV
# Sequence of Cytochrome P450 2D6 (Homo sapiens) (P10635 whole entry, looked up): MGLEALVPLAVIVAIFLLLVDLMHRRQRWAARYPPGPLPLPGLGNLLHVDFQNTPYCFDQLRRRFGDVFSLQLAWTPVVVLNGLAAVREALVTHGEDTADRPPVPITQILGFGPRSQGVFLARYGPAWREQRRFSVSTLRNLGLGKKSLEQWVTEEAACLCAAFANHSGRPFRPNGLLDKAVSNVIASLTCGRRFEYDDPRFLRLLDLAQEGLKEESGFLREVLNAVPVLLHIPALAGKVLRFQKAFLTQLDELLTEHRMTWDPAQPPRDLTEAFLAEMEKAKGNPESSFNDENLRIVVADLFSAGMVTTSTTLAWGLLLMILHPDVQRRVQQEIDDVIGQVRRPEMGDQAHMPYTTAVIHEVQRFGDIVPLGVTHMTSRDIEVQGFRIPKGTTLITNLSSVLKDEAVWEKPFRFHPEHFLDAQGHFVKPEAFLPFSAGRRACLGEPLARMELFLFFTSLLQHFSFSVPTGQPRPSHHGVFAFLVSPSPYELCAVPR
# Sequence of Pyruvate kinase PKM (Homo sapiens) (P14618 whole entry, looked up): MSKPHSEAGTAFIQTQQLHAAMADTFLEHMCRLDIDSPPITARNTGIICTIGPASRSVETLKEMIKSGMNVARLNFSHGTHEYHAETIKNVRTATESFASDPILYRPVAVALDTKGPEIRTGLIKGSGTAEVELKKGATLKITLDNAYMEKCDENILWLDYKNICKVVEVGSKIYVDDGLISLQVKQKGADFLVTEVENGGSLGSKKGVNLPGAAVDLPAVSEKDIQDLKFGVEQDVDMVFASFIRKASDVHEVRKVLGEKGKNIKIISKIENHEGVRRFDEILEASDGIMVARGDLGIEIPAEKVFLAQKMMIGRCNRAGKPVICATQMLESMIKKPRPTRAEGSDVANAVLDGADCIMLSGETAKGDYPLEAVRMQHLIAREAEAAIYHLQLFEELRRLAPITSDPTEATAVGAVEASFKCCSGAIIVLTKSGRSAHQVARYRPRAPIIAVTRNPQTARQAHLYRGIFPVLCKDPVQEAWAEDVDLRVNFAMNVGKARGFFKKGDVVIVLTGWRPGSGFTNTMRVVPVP
# Sequence of Guanine nucleotide-binding protein G(i) subunit alpha-1 (Homo sapiens) (P63096 whole entry, looked up): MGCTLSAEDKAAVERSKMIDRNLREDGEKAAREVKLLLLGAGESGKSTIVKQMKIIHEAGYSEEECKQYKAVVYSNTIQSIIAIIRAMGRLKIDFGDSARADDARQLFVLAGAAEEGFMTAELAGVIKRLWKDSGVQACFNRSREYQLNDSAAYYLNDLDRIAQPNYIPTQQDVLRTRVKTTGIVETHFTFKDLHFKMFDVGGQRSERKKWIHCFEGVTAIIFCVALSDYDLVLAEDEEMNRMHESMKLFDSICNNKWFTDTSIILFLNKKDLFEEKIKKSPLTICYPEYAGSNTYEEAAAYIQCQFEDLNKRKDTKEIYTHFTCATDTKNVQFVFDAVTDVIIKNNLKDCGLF
smiles,measurement,setting,value
CC(=O)Nc1ccc(OC[C@@H](O)CNC(C)C)cc1,"activity change, negative = inhibition",[1]; at 17.2 µM (top of the series),5.39%
same,"activity change, negative = inhibition",[2]; at 17.2 µM (top of the series),-18.7%
same,"activity, negative = inhibition",[3],9.62%
same,Potency,[4],3.16 µM (active)
same,Potency,[5],inactive
N#CC(=C(/N)Sc1ccccc1N)/C(C#N)=C(/N)Sc1ccccc1N,"activity change, negative = inhibition",[1]; at 38 µM (top of the series),-84.2% (active)
same,"activity change, negative = inhibition",[2]; at 38 µM (top of the series),8.23%
same,outcome,[6],inactive
same,Potency,[7],inactive
same,Potency,[8],316 nM (active) and 3.16 µM (active)
same,Potency,[9],inactive
same,Potency,[10],inactive
same,outcome,[11],inactive
same,outcome,[12],inactive
same,Potency,[13],14.6 µM (active)
c1ccc2oc(C3=NCCN3)cc2c1,Potency,[5],inactive
C=C[C@@]1(C)CC(=O)[C@@]2(O)[C@@]3(C)[C@@H](O)CCC(C)(C)[C@@H]3[C@H](O)[C@H](OC(C)=O)[C@@]2(C)O1,Potency,[5],inactive
CCCCCC#CCC#CCC#CCC#CCCCC(=O)O,"activity change, negative = inhibition",[1]; at 17.2 µM (top of the series),-11.4%
same,"activity change, negative = inhibition",[2]; at 17.2 µM (top of the series),-2.11%
NCCCCCCNS(=O)(=O)c1cccc2ccccc12,Potency,[8],6.31 µM (active)
same,Potency,[9],inactive
O=C(/C=C/c1cccnc1)c1ccncc1,Potency,[14],inactive
COc1cc2ncnc(Nc3ccc(NC(=O)c4ccccc4)cc3)c2cc1OC,Potency,[15],8.2 µM (active)
same,Potency,[13],5.8 µM (active)
same,Potency,[14],inactive
C[C@@]12C(=O)OC(=O)[C@@]1(C)[C@@H]1CC[C@@H]2O1,Potency,[9],inactive
same,Potency,[5],inactive
CN(C)CCOc1ccc(-c2nc(-c3ccc4c(c3)CC/C4=N/O)c(-c3ccncc3)[nH]2)cc1,Potency,[15],3.66 µM (active)
same,Potency,[13],7.31 µM (active)
CCCn1cnc2c(NCc3ccc(C)s3)nc(N[C@H](CC)CO)nc21,Potency,[14],inactive
C=CCN(/C=C1\C(=O)OC(COC)C2(C)C1=C(O)C(=O)C1=C2C(OC(C)=O)CC2(C)C(=O)CCC12)CC=C (configuration not stated),Potency,[15],9.2 µM (active)
same,Potency,[13],11.6 µM (active)

# — PubChem BioAssay (NCATS)
